Among all 31,000 sequences or so, about 1,400 (4.5%) were called active. The full list was thinned out, with actives kept by preference. A number with no mark means an inactive call.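 The calls were made as follows: active = median seed-adjusted z-score above 1 or below -1; inactive = the rest.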
assay: Novel Modifiers of Survival Motor Neuron (SMN) Protein: Gene Identification via Genome-wide siRNA Screen; settings: HEK293T SMN2-luciferase reporter, siRNA knockdown, 72 h; actives lie on both sides
From the text: Spinal muscular atrophy (SMA) is the most common neuromuscular autosomal recessive disorder and one of the leading genetic causes of infant death. SMA results from mutations inducing loss of function or deletion in the survival of motor neuron-1 gene (SMN1), leading to deficiency of the survival motor neuron (SMN) protein. Although a second nearly identical gene, SMN2, is retained in humans, its expression primarily produces an aberrantly spliced isoform that is largely unstable and quickly degraded. We performed a genome-wide RNAi screen using a cell-based reporter assay to identify genes and pathways that modulate SMN protein stability. The screen identified over 200 genes that led to the greatest increase or decrease in luciferase expression.
Using HEK293T cells stably expressing a luciferase reporter that combines the promoter and splicing based cassettes in tandem with the major portion of the native SMN2 cDNA with luciferase, we performed a genome-wide RNAi screen to identify modulators of SMN protein levels. Luciferase is expressed when full-length SMN protein is generated with luminescence signal proportional to SMN protein levels. Our luciferase-based reporter assay was used to screen Ambion Silencer Select Human Druggable Genome siRNA library (10418 genes, 3 unique siRNAs per gene) using lipid-based reverse transfection.
Briefly, 1 pmol of each siRNA was spotted to a well of a 384-well plate (Corning, Corning, NY) and 20 microL of serum-free DMEM containing […] of Lipofectamine RNAiMax (Life Technologies, Carlsbad, CA) was then added to each well. Transfected cells were maintained at 37 degrees C in 5% CO2 for 72 hours, 20 microL of ONE-Glo Reagent (Promega) was added to wells for luciferase quantification. Raw luminescence reads were normalized to Ambion(R) Silencer(R) Negative Control #2 siRNA, then log10 transformed. A robust statistical measure of median absolute deviation (MAD) to standardize siRNA activities from each screen. Common Seed Analysis was used to help prioritize clean hits as opposed to those appearing to arise from seed based off-target effects. Candidate modulators were defined as the genes having a MAD score greater than 1.0 or less than -1.0.

Sequence	median seed-adjusted z-score
GGAACAUAGUCUUCAGGUATT against KIF20A	0.906
GGAGGUUAAAGUGAAGAUUTT against MORF4L2	0.389
CCUGAACACACCUUACAUATT against RNASE8	0.00771
GGUGAAUGCUGAUGACUCUTT against CLDN16	-0.868
CCAUAUCGAAUAAUAAUGATT against SCRT1	-0.483
GGUUCUCAGGAGCACCAGATT against OASL	1.02 (active)
GCGUGGAAAUUGUACCCGUTT against MBNL3	-0.189
GCAAGAAACUCCACCCUUUTT against RGS3	0.065
CGCUCCUUGUCAAAAGAAATT against KCNS3	0.103
CAGCAAUUCGUGGAGCUCATT against STX4	0.759
GCGACUACCUGUUUCAACATT against PELO	0.394
GAAAGAUGCAAAAGACAAATT against SFPQ	-1.15 (active)
GGAACGAGGUGUCAGCUCUTT against RFXANK	-0.0665
GUUAGGUAGUAGAAACAAATT against TCFL5	1.52 (active)
AAUCAGAUUCUCAACCUAATT against KRT10	0.493
ACAAGUUCUUGGAGCCUUATT against ATP1B2	-0.185
GCUAUAAGGUGGAACGGCATT against POLR2A	-3.81 (active)
GGACUUCAGGGUUUAACAATT against FOLR1	-1.31 (active)
CCAAGGUACUAACAUGGGATT against AP3M1	0
GGUGCAAUCAGAUAACAUATT against PPAPDC1A	0.634
CUGGAAUGGUUGUCUGGUATT against SERTAD1	0.376
GAAAUUGCCUAUUACUCUUTT against SLC19A2	-0.679

Sequence	median seed-adjusted z-score
GACUGAAUGUUUAUACAGUTT against OSBPL1A	0.0845
GCACUAAGAGUGACGUGUATT against PSKH1	-2.03 (active)
GCAGCUUCAAGAUCAAUGATT against ANTXR1	-0.0849
ACAACCCUCUUAAAACUAATT against IGF2	-0.0306
ACAUCCGAGUUUAUCCUGATT against SFRS9	-0.144
GCUCGAGUGGAAGAACUCATT against GLMN	0
UCCCAGUGAUUAUACGUUATT against ARPC4	-0.211
AGAUGGUCCAAGAUCCAGATT against CHRM4	-0.856
CCCACUACAGAAGACUUAUTT against SLC4A1	-0.861
GAAAAUCUAUCAGAACAUUTT against RAB14	-0.0567
GUUCAUAUGUGACAUCUUUTT against ZFP36L1	-0.933
CAGACAAAUUUUAACCACATT against SLC17A8	-0.332
GCAUCCUUGUGUACAUGUGTT against USP41	0.808
GCCUUUGCAGGUAUCAGAATT against LYPLA1	0
CAACAAUCCUAUAAUUCCATT against UBE2Q2	0.146
GAUGAUACCAGGCAUAUAATT against USP15	-0.405
CAACCACCAUCUGACCUUUTT against MMP15	-0.0489
GAUACGAAAUGGUGUUAAATT against POLG2	0
CUGUUCCAGUUGUGGCUCUTT against KRTAP5-1	0
GGAGAGAGCGUGUCCUACATT against SIRPA	-0.153
GUGAAGAAGUUGCUUAUUATT against MAST1	-0.0897
GCUCAUAGGUAAGAAUUGUTT against NUBP1	-0.0975

Sequence	median seed-adjusted z-score
CUAUGAUCUCAACCAAAUATT against CD248	-0.0191
CCAUGCCCUAUGUUAAGAATT against RRM2B	-0.128
ACGUGGAAGUGACCCGGAATT against MTX1	-0.159
CGAAAACUGAUACACUUGATT against KSR2	-0.371
GAAUUCGCUUCAUCCAUUUTT against POMT2	-0.614
GGUUCUUGGGUGAAGGACATT against CHGB	-1.29 (active)
CCCUGUCCUUAGCACUCUATT against GFI1B	0.154
GCCUUUGGUUCGCAAGUUUTT against DYRK2	0
CAUAGACUCUUACACCACATT against SC4MOL	-0.0194
CAAAGGGCUAAGUUCUAAATT against TBC1D5	0.38
GGCAUAUGGUUAUCGAGGATT against EML4	0.958
GGACGUGACCAUCAUGUACTT against IRF7	-0.304
CGCUUACAAGGUCAACAUUTT against S1PR3	-0.0931
CUAUCACUCUGGAACUGGATT against SMC2	-0.052
CCCUUUUCUUUAUCCCUGATT against IL9R	-1.33 (active)
CGUAGUAUAUUAACAAGUATT against MKKS	1.03 (active)
CCUCAGAUCUACCCACAGATT against CSF2RB	-0.454
GUUCAUCUUGAUUCACAAATT against NOC4L	-0.315
GGAUGACAUUAGCAGGUAUTT against ERCC6	0.0421
GUGUCGAGCUUGCAACUGUTT against LAMC2	-0.186
GCUUGACCCUUAGACGGAATT against LILRB3	0.0304
GGAGUUACAUCAGACCUAUTT against MOGAT1	0.293

Sequence	median seed-adjusted z-score
GGAUUACAGGAGACCCAUATT against FUBP1	-1.52 (active)
GGAUGUAUGACAUCUGUAATT against STC1	-1.36 (active)
GGUCUGUACUGGGAUUCAUTT against PKD2L2	-0.0723
GAAGAAAUGUUGUUCGAAUTT against KAL1	0.0824
CGAUGGAGAUCAACGUGAATT against UBE2E2	-1.77 (active)
CGGUGGUGAAUGAAAGUCATT against FKBP14	-0.455
CAAGAUUCUUGACCUUGAATT against PDP2	-0.0726
GGAACAAACCCUUAGCUAATT against SLITRK1	0.215
GGACCAUAACUCUUACGUATT against RBM26	-0.967
ACGAGUACAUCAACGAGUATT against ABCA2	-1.18 (active)
GCUCCAAAUGGAGAGUGUATT against PRKCDBP	0.244
ACAUCUCCGAAAUCGCCUATT against SLC2A8	-0.105
GACCAGAUAUUUGCCUAUUTT against CYFIP1	-0.377
GAAUGAAAUCAGAGUAUAATT against RNF125	0.204
GCGUGUUCGUGCACGUCUATT against MOBKL2A	0.268
AGCCUGUAGCUUAAACUUATT against KCTD12	0.431
GCAUGGUCUUUCUACUUGUTT against TUBB2A	1.03 (active)
GGACGAAGGACGUGCUGUUTT against SHC2	-0.207
GAUUGAGAAUUCUAUUGUATT against UTP6	-0.253
GGACUAUGUCUGCCUAUGATT against SCN7A	0
GGUCCAAGCUGAUUACCCUTT against UNC13A	-2.1 (active)
UGCCUUAUCUGGAAGCAAATT against ERMAP	-0.276

Sequence	median seed-adjusted z-score
ACAUGAAGGUGAAUCCUGUTT against COX4I2	-0.0202
GUAUCUCAACAUCAAACUATT against LSM2	-1.48 (active)
CCAGAUAUGGUAUCCCAAUTT against ZNF227	0.0194
GCAUCCGGAUUCUUGAUGATT against PGK2	-0.127
CGUACAUCCAGUGACCCUATT against MTMR4	-0.735
GAGCAGAUCUUUUUAUGCATT against ZNF664	1.08 (active)
CACUAUUGCAUGUAUCGAATT against ARHGAP10	-0.458
GGAGUUUCCAGAUCUCAAATT against LGR6	0.237
GUCACUUCAUGGGCAAGAATT against NMB	0.746
GAACCAGAUGAGACAUUCATT against SPSB1	-0.378
GGAAAAGUUCUGAAGACUATT against CPOX	-0.135
GUGCUUCAGUAGGUAUGUATT against ASNS	-1.1 (active)
CCGUGUACGUGGAUGAUGATT against LPHN1	-1.03 (active)
GCUACAUCGAGGACCUUAATT against SERPINB1	0.734
GCCCACAUGUUUAAGGACATT against KCTD9	1.31 (active)
CGAAUUCAGGUCAACAAUATT against TRERF1	-0.0952
CCCUACCAACAUUAAGUAUTT against CLDN7	0.0208
GCAUUUUCCGCCUACCACATT against POLM	-1.55 (active)
GCAACUUGUGAAUCUAGGATT against VCAM1	0.19
CCAUCCUGGAAAUACCCUATT against SERPINA12	-0.382
CUCUGGAUUUUGAUAGUUUTT against PPARGC1A	-0.0953
